NR0B1 inh – DAX1 (NR0B1) inhibitors, primary screen, cell-based, HEK293, Gal4-DAX1, luciferase luminescence; HEK293 Gal4-DAX1 luciferase reporter; Nuclear receptor subfamily 0 group B member 1 (Homo sapiens), P51843; hit rate 0.99% among 340,000; inhibition, % at 6.75 µM;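 active = inhibition above the mean over all tested compounds plus 3 SD, cut at about 4.2% in these data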;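 also: inhibition shows as a rise in luminescence from relieved DAX1 repression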
Target sequence (P51843 207-470 limits assumed): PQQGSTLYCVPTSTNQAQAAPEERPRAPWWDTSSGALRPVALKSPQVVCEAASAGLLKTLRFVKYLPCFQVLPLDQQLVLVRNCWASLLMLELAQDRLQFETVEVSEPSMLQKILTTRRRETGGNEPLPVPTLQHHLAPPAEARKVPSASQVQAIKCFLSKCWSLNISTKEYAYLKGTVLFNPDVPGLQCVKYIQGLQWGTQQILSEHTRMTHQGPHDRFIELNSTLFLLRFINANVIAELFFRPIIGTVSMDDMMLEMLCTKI
HSF1 activator – HSF-1 activators, primary screen, NIH3T3-HGL cells, MG132 stress, luminescence, single point; NIH3T3-HGL HSF-1 luciferase reporter, 8 h; 100% = twice DMSO control signal; activation, % at 9 µM; hit rate 1.7% among 300,000; AID 504408, 2011;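 active = mean replicate activation of at least 50% with a set share of replicates each reaching 50%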
AHR activator – AHR activators, primary screen, cell-based, luminescence, luciferase reporter, human. activation, % at 5 µM. Aryl hydrocarbon receptor (Homo sapiens), P35869. hit rate 2.5% among 320,000. AHR-responsive luciferase reporter cells; in the data active = activation above about 47%
HSF1 inhib – HSF1 inhibitors in luciferase reporter cells, primary screen, cell-based, NIH3T3, luminescence; NIH3T3-HGL HSE-luciferase, MG132-induced, luminescence 8 h; stronger effect = lower value; activity change, negative = inhibition, % at 7.5 µM (by protocol); hit rate 0.77% among 300,000;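 active = more than half of replicate wells show activity change below -50%, luminescence cut by over half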;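 also: luciferase reports HSF-1 transcriptional activity via heat shock element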
GAA850 FXN act – FXN promoter activators, primary screen, cell-based, luciferase luminescence, HEK293 lucGAA850; HEK293 lucGAA850 FXN promoter luciferase reporter, 24 h; percent of 10 µM SAHA response; activation, % at 6 µM; hit rate 0.56% among 360,000; AID 540364, 2011;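 active = activation above the average of all compounds screened plus 3 SD, cutoff fixed separately per campaign, cut at about 7.5% in these data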
HSP90 inh – HSP90 inhibitors, primary screen, cell lysate, luminescence; Heat shock protein HSP 90 (rabbit reticulocyte lysate; luciferase refolding); Rabbit reticulocyte lysate, luciferase refolding luminescence, 3 h; inhibition, % at 5.6 µM; hit rate 0.91% among 290,000; AID 1789, 2009;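 active = inhibition above the screen-wide mean plus 3 SD, computed separately per campaign, cut at about 16% in these data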;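 also: inhibitors lower the luminescence because luciferase stays unfolded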
A number is an active result; n = inactive; x = not tested or not shown. Shown are actives, neighbours in structure and some others; about 5.9% of the full set was active somewhere.

SMILES	NR0B1 inh	HSF1 activator	AHR activator	HSF1 inhib	GAA850 FXN act	HSP90 inh
O=Nc1ccc(NO)c2ccccc12	n	x	x	x	n	x
Cc1nc2scc(C)n2c(=O)c1S(=O)(=O)N1CCN(c2ccc([N+](=O)[O-])cc2)CC1	n	n	n	n	n	n
CCS(=O)(=O)c1ncc(Cl)c(C(=O)Nc2ccc(S(=O)(=O)N3CCC(C)CC3)cc2)n1	n	n	n	-85	n	n
O=C(NC(Sc1ccc(Cl)cc1)C(=O)O)c1ccccc1 (stereo unspecified)	n	x	x	x	n	x
CCCCn1cnc2c(cnn2-c2ccc(F)cc2)c1=O	n	n	n	n	n	n
CC(C)CNc1ncnc2c1ncn2[C@H]1CN(CCc2ccccc2)C[C@@H](CO)O1	x	x	x	x	n	x
CCCCCCCCCCCn1nnnc1N	n	x	x	x	n	x
Cc1ccc(C=Nc2ccccc2C(N)=O)s1	n	63.4	54.6	n	n	n
O=C(O)CCCCC1SCC2NC(=O)NC21 (stereo unspecified)	5.8	n	n	n	n	n
O=C(O)c1cccc(NC(=O)c2ccc3c(c2)C(=O)N(CC2CCCO2)C3=O)c1 (stereo unspecified)	n	n	n	n	n	16.7
CCc1ccccc1NC(=O)COc1ccc2oc(-c3ccc(OC)cc3)cc(=O)c2c1	n	n	n	n	n	n
COc1ccc(NC(=O)CCCC(=O)OCC(F)(F)C(F)F)cc1	n	n	n	n	n	n
CN(C)C=Nc1ccc2nc3c(cc2c1)[nH]c1ccccc13	n	n	70.9	n	9.2	n
CCc1ccc(NC2=NCC(c3ccccc3)S2)cc1 (stereo unspecified)	n	56	n	n	n	n
Cc1ccc2[nH]c(=O)c(CN(Cc3cccs3)Cc3nnnn3Cc3ccccc3)cc2c1	n	70.8	n	n	n	n
O=C(COC(=O)C1CC2CCCC(C1)C2=O)Nc1cccc(F)c1 (stereo unspecified)	n	x	n	x	n	x
Cc1ccc(-n2nnc(-c3cnc4ccccc4c3)n2)cc1	5.1	n	n	n	n	n
COc1ccc(CCC(C)NCc2ccc(C(F)(F)F)cc2)cc1 (stereo unspecified)	n	n	n	n	n	n
Cc1ccc(/C=C/C(=O)N2CCN(S(=O)(=O)c3cccs3)CC2)o1	n	n	n	n	n	n
C[C@H](CO)N1C[C@H](C)[C@@H](CN(C)S(=O)(=O)c2cccs2)Oc2ccc(NC(=O)c3ccncc3)cc2C1=O	n	x	n	x	n	x
O=C(/C=C/c1ccco1)N1CCN(S(=O)(=O)c2cccs2)CC1	6.6	n	n	n	n	n
CCC(C)C(NS(=O)(=O)c1ccc(C)cc1)C(=O)O (stereo unspecified)	n	n	n	n	n	n
CN(C)c1cccc2c1c(NC(=O)c1ccc(Cl)cc1)nn2C	5.7	n	n	n	n	n
Cc1ccc(S(=O)(=O)NC(C)(C)CSc2nncn2N)cc1	n	n	n	-77.3	n	n
Cc1cc(C)c(S(=O)(=O)Nc2ccc(O)c(Sc3ncn[nH]3)c2)c(C)c1	n	n	n	n	n	n
SMILES	NR0B1 inh	HSF1 activator	AHR activator	HSF1 inhib	GAA850 FXN act	HSP90 inh
Cc1cc2cc3c(cc2nc1SCC(=O)N1CCCC1)OCCO3	n	n	x	n	n	n
COc1ccc(N(CC(=O)Nc2ccc3c(c2)OCO3)S(=O)(=O)c2ccccc2)cc1OC	n	n	50	n	n	n
COc1ccc(OC)c(-c2csc(NC(=O)COC(=O)C3CCC3)n2)c1	n	x	n	x	n	x
Cc1ccc(NC(=O)c2cc3c(=O)oc4ccccc4c3s2)nc1	n	97	n	n	n	n
O=C1C=C(N2CCOCC2)C2(CCCCC2)O1	5.2	n	n	n	n	n
CCOCc1c(C(=O)Nc2ccc3nc(N4CCOCC4)sc3c2)oc2ccccc12	n	x	n	x	n	x

Assay outcomes deposited in PubChem BioAssay by several laboratories.
